Assay outcomes (PubChem BioAssay)
CHT block = inhibits the human high affinity choline transporter. 0.86% of 310,000 active. B-score at 10 µM. CHT-expressing cells, membrane potential dye, choline response; hits give low values. AID 488975;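 active = B-score over 3 SD under the library average, and starting fluorescence ratio not unusually high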;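 also: choline stimulus applied at its EC90 after an EC20 pre-addition; B-score computed on integrated fluorescence ratio after choline addition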
AI-2 QS mod = modulates the Vibrio harveyi AI-2 quorum sensing system | Vibrio harveyi JMH597 AI-2 luminescence/OD600 ratio, 9 h; hits give low values; strain lacks LuxN and CqsS sensors; 0 = neutral-control median | activity change, % at 7.5 µM | 0.4% of 300,000 active | AID 2094; in the data active = activity change below about -75%, passing the limit was not always enough; inconclusive = no clear call, values can overlap the other calls;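 also: luminescence divided by OD600 gain over 9 h not by final OD600 alone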
PREPL inh = inhibits the human prolyl oligopeptidase-like enzyme | inhibition, % at 5.96 µM | AID 2751 | recombinant PREPL, fluorescence polarization activity-based probe | 0.68% of 320,000 active | Q4J6C6; in the data active = inhibition above about 43%;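 also: 0% = enzyme with DMSO and 100% = wells lacking enzyme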
Target sequence (Q4J6C6 whole entry, looked up): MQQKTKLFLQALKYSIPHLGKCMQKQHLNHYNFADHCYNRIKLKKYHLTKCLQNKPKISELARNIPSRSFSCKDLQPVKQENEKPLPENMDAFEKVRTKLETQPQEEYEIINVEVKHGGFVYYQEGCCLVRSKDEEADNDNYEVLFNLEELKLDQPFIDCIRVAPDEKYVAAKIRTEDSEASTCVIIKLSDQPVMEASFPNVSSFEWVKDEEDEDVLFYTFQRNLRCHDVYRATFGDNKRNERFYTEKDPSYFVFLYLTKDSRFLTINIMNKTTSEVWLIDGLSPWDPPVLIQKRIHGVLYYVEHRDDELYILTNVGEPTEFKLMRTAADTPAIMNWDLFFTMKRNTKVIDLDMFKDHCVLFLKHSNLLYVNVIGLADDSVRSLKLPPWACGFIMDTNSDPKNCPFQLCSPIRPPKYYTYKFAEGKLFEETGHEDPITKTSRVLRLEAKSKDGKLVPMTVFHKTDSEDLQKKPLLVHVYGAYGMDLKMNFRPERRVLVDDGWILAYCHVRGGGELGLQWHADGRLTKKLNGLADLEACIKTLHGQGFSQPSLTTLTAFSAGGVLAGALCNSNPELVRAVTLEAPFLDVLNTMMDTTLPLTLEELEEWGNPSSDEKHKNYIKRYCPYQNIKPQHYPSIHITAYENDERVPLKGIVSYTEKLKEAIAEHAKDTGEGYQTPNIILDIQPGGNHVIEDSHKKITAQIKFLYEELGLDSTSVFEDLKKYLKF
ALR H2O2 inh = blocks human ALR sulfhydryl oxidase activity; purified ALR, DTT oxidation, H2O2 HRP-luminol luminescence; inhibition, % (concentration not given with the values); 3.8% of 290,000 active; AID 485317;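 active = mean replicate inhibition above about 79%, with every replicate also reaching it, limit read from the data; inconclusive = only one of the two criteria met; inactive = mean below limit and not every replicate reaching it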
CHT PAM = allosterically activates the human high affinity choline transporter. Q9GZV3. CHT-expressing cells, membrane potential dye, choline EC20; hits give high values; LV-AA mutant CHT in HEK293 cells. B-score at 10 µM. 0.49% of 310,000 active. AID 488977;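 active = initial fluorescence not abnormally high and integrated response B-score, plate-corrected, over 3 SD above library mean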
CHT activ conf = human CHT activation, confirmatory screen; CHT-expressing cells, membrane potential dye fluorescence (FDSS); % of choline EC20–EC90 response window; HEK293 expressing CHT LV-AA mutant; choline added at its EC20; 91% of 2,500 active; AID 504833; activation, % at 10 µM; shares compounds with CHT PAM;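 active = primary screen active, with duplicate mean activation above negative control mean plus 3 SD, cut at about 11% in these data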
HEK293 MP dye = activity in parental HEK293 cells lacking CHT; shares compounds with CHT PAM; membrane potential dye fluorescence (FDSS); measured after EC20 choline addition; ratio readout change at 10 µM, hits read low; 62% of 2,500 active; AID 623908;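 active = duplicate-averaged ratio beyond 3 SD from buffer wells, up or down, though filed actives are nearly all decreases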
Starred values were filed as active, the others as inactive; i = inactive; ? = inconclusive; / = no result shown. Hits are enriched below; roughly 5% of the tested compounds scored in any of these assays.

SMILES	CHT block	AI-2 QS mod	PREPL inh	ALR H2O2 inh	CHT PAM	CHT activ conf	HEK293 MP dye
Cc1cc(Oc2ccc3ccccc3c2)nc(SCC(=O)c2ccccc2)n1	i	-1.3	-12.6	-11.1	8.01*	53.3*	i
O=C1CC2(CCN(C(=O)c3ccccc3Cl)CC2)Oc2ccccc21	i	14.2	18.4	0.5	i	-8.9	i
CCCn1c(=N)c(C#N)cc2c(=O)n3ccccc3nc21	i	31.4	11.0	-0.6	6.95*	47.9*	-63.9*
CN1CCN(CCCn2cnc3c(=O)oc4ccccc4c32)CC1	i	34.7	-4.5	/	9.41*	66.2*	-67*
Cc1cc(C)n2nc(-c3cccnc3)nc2n1	i	19.9	-0.2	-0.8	i	48.4*	-50.6*
c1cc2nncn2nc1N1CCCC1	i	9.5	-7.4	-18.5	i	/	/
COc1ccccc1C(=O)C1CCCN(C(=O)CSc2ccccn2)C1 (stereo unspecified)	i	2.8	7.8	/	i	/	/
COc1cccc(C(=O)C2CCCN(Cc3cccn3-c3ccccn3)C2)c1 (stereo unspecified)	i	35.4	8.4	-5.7	9.65*	45.7*	-25.6*
COc1ccc(OC)c(C(=O)COC(=O)C(CCSC)NC(=O)COc2ccccc2)c1 (stereo unspecified)	i	3.6	-4.9	-13.8	i	26.2*	i
CCCC(CCC)C(=O)Nc1ccc2c(c1)N(C(=O)CCN1CCN(C)CC1)c1ccccc1CC2	i	2.2	-19.5	-6.2	6.8*	19.2*	i
COc1ccccc1OCC(=O)Nc1ccc2c(c1)n(C)c(=O)n2C	i	45.4	9.9	-11.6	6.63*	62.7*	-53*
CCCc1nc2c(C)cc(C)cc2c(N)c1CC	i	15.3	9.4	-6.3	7.08*	44.2*	-38.2*
O=C(CCN1C(=O)c2ccccc2C1=O)Nc1ccccc1C(F)(F)F	i	22.6	-3.9	-8.0	i	/	/
Cc1cc(/C=C2/C(=N)N3C(=NC2=O)SN=C3S(C)(=O)=O)c(C)n1-c1ccccc1F	i	31.8	1.3	91.0*	7.61*	-16.6	i
Nc1nc(-c2ccccc2)nc(-c2ccccc2O)n1	i	-4.9	-10.2	-1.1	i	/	/
C=CCC[C@@H](Cc1ccc(F)cc1)C(=O)OC[C@H]1CCCN1C(=O)[C@@H](CC=C)CC(=O)N[C@H](CO)Cc1ccccc1	/	/	35.8	-0.3	/	/	/
Cc1c(C)c2ccc(OCc3ccc(C(=O)O)o3)c(C)c2oc1=O	i	20.4	7.2	25.0	7.83*	30.5*	-40*
C[C@@H]([C@H](O)c1ccccc1)N(C)C(=S)Nc1ccccc1	i	21.6	/	-2.5	i	/	/
O=S(=O)(c1ccc(F)cc1)N1CCN(c2ccc(-c3ccccc3)nn2)CC1	i	3.6	-11.8	/	i	/	/
Cc1ccc(Cn2c(SCCN3CCCCC3)nc3c2c(=O)[nH]c(=O)n3C)cc1	i	25.3	-0.7	6.4	6.46*	52.8*	-50.2*
COc1ccc(C(=O)Nc2ccncc2)cc1OC	i	0.4	-1.6	0.5	8.17*	38.7*	-50.2*
O=C(c1nn(Cc2ccccc2)c(=O)c2ccccc12)N1CCc2ccccc2C1	i	12.4	18.4	-3.4	8.39*	28.3*	i
O=C(N/N=C/c1cc([N+](=O)[O-])cc(Br)c1O)C12CC3CCC(CC(C3)C1)C2	i	56.8	9.9	-2.3	i	/	/
Cn1nccc1C(=O)NC1CCCc2c1cnn2-c1ccc(C(C)(C)C)cc1 (stereo unspecified)	i	11.8	-0.4	-8.4	i	/	/
Cc1cc(NC(=O)CSc2ccc3nnc(-c4ccccn4)n3n2)no1	i	13.1	3.9	-26.4	8.08*	46.8*	-43.3*
SMILES	CHT block	AI-2 QS mod	PREPL inh	ALR H2O2 inh	CHT PAM	CHT activ conf	HEK293 MP dye
O=C(O)CCCCNS(=O)(=O)/C=C/c1ccccc1	i	28.6	-11.1	-14.3	i	/	/
CCCc1cc(=O)[nH]c(SCC(=O)Nc2oc(C)c3c(C)n[nH]c(=O)c23)n1	i	22.0	4.6	-18.1	i	/	/
CCc1c(C)c(C#N)c2nc3ccccc3n2c1NCc1ccco1	i	16.4	13.1	5.2	i	11.4*	i
CCOC(=O)c1cc2c(=O)n3ccccc3nc2n(Cc2ccco2)c1=NC(=O)c1ccc(OC)cc1OC	i	-9.7	-1.6	8.8	i	20.9*	-25.5*
NS(=O)(=O)c1ccc(OC(=O)CNC(=O)OCc2ccccc2)cc1	i	23.0	16.2	5.0	i	/	/
Cc1cccn2c(=O)c3cc(C(=O)NCc4ccco4)c(=N)n(CCc4ccccc4)c3nc12	i	/	15.1	/	i	22.2*	-30.6*
CN(C)c1ccc(-c2n(C)c3ccccc3[n+]2C)cc1	i	5.6	8.3	-7.8	8.29*	63.7*	-50.6*
COc1ccc2c(c1)C(C)=CC(C)(C)N2S(=O)(=O)c1ccc(C)cc1	i	29.1	-6.5	-28.9	7.9*	40.6*	i
CCOC(=O)N1CCN(S(=O)(=O)N2CCCC(C(=O)NCCc3ccc(OC)c(OC)c3)C2)CC1 (stereo unspecified)	i	25.6	8.1	1.1	i	/	/
CN1CCN(C=Nc2nc3ccccc3nc2N2CCCC2)CC1	i	15.6	11.4	-14.6	6.68*	25.5*	-51.9*
Cc1ccc(C(=O)N[C@@H](C)CN2C3=NC[C@H](C)N3C[C@H]2Cc2ccc(O)cc2)cc1Br	/	19.1	/	/	/	/	/
CC(=O)Nc1ccc(/C=N/NC(=O)CCN2CCN(c3ccccc3)CC2)cc1	i	-3.9	16.0	5.3	i	/	/
COc1cc(/C=C2\C(=N)N3N=C(C)SC3=NC2=O)cc(Cl)c1OCCOc1ccc(NC(C)=O)cc1	i	2.5	1.7	-7.4	i	/	/
CCCc1nc(SCC(=O)N2CCOCC2)c2c(C)c(C)sc2n1	i	45.3	12.1	-4.7	i	/	/
N#Cc1cc([N+](=O)[O-])ccc1NCCCn1ccnc1	i	21.7	2.4	-7.9	7.3*	62.5*	-59.5*
Cc1cccn2cc(CNc3ccccc3)nc12	i	-42.8	-4.9	98.5*	i	31.1*	-26.5*
CN1Cc2c(N3CCOCC3)nc3sc(C#N)c(N)c3c2CC1(C)C	i	14.6	12.0	-10.1	i	49.5*	-55*
O=C(N/N=C/c1ccncc1)C1CC1(c1ccccc1)c1ccccc1 (stereo unspecified)	i	15.0	0.0	4.8	i	/	/
CCCN1Cc2cccc(C(=O)N3CCN(c4ccccc4)CC3)c2C1=O	i	11.8	-47.3	57.8	i	/	/
